66 compounds from ChEMBL document CHEMBL4513216, “Probing the Open Global Health Chemical Diversity Library for Multistage-Active Starting Points for Next-Generation Antimalarials” (ACS Infect Dis, 2020) can be followed below.

Out of some 65,000 compounds screened, about 2,100 (3.2%) showed an effect of 50% or more. The median lay at about -52%. Many of the other results were omitted from the sample, so strong results are more common in it than they were.

The test system of this assay is Plasmodium falciparum. Kind of assay: Screen against P. falciparum Asexual Blood Stage (ABS), at 5uM. The note with it: tested at 5 uM. In kind it is functional, Dd2.
With `CN(Cc1ccon1)c1nc(-c2ccccn2)nc2c1CCNCC2`, the INHIBITION stood at 76.3%.

`CC(=O)N1CCCC2(CN(Cc3ccncc3)CCO2)C1` (stereo unspecified): the INHIBITION is given as -47.6%.

Turning to `Cc1ccc2nc(C)c(C)c(C(=O)N[C@H]3COC[C@@H]3N3CCCC3)c2c1`, the INHIBITION was -47.2%.

For the compound `N#CC1(C(=O)NCC2CCC3(CCNCC3)O2)CC1` (stereo unspecified), the INHIBITION worked out at 22.6%.

On to `Cc1nc[nH]c1CN1CCCC12CCN(c1ccccn1)CC2`, for which the INHIBITION is -15.3%.

As for `Cc1noc(C)c1CN1CCCC2(C1)CN(c1nncs1)CCO2` (stereo unspecified), the INHIBITION is on record as -18.9%.

Turning to `O=C(c1c[nH]c(=O)c(Cl)c1)N1C[C@H]2CC[C@@H](C1)N(CC1CCC1)C2`, the INHIBITION is recorded as -110%.

For `CSc1ccc(-c2nc(CN3CCC(CN)C3)c(C)o2)cc1` (stereo unspecified), the INHIBITION is reported as 83.05%.

Consider `Cc1cc(-c2ccc(C(C)N3CCCCC3)cc2)cnc1N` (stereo unspecified), for which the INHIBITION is 91%.

For the compound `CC(C)NC(=O)[C@@H]1CC[C@@H]2[C@@H](CCN2Cc2cn(C)c3ccccc23)O1`, the INHIBITION is recorded as 77.6%.

As for `Cc1ccc(N2CCN(C)c3ncccc3C2)nn1`, the INHIBITION amounted to -27.9%.

`Cc1ccc(CN2C[C@@H]3CCN(Cc4ccncc4)C(=O)[C@H]3C2)s1`: the INHIBITION is -13.4%.

For `CN1C(=O)C2(CCN(Cc3cccnc3)CC2)c2cccc(F)c21`, the INHIBITION was -61.4%.

Consider `CC(c1ccc(F)cc1)N1CCN(Cc2ccc(C#N)cc2)CC1` (stereo unspecified), for which the INHIBITION came to -14.8%.

For `O=C1Nc2ccccc2CC12CCN(CCO)C2` (stereo unspecified), the INHIBITION is given as -93.6%.

For `CCCn1cc(C(=O)NCCCC(N)=O)c2ccccc21`, the INHIBITION is on record as -75%.

Consider `COc1ccc2[nH]c(CNc3cc(C4CCNCC4)nc(C)n3)cc2c1`, for which the INHIBITION is recorded as 84.1%.

Consider `CCN1CCC(CNCc2cc(C)ccc2OC)C1` (stereo unspecified), for which the INHIBITION is recorded as 82.7%.

Regarding `Cc1ccc(C(=O)N2C[C@@H]3CCCO[C@@H]3[C@H](N3CCCC3)C2)cn1`, the INHIBITION is given as -108%.

For `O=C(Nc1ccc(Cl)cn1)C1CCCN(CCc2ccncc2)C1` (stereo unspecified), the INHIBITION is listed as 71.9%.

As to `CN1CCN(C(=O)Cc2ccc(S(=O)(=O)C(F)F)cc2)CC1`, the INHIBITION is on record as -85.3%.

For the compound `CC(C)N1CCCCC1c1nc(N(C)C)ncc1I` (stereo unspecified), the INHIBITION stood at 72%.

As to `Cc1nc(CN2CCN3C[C@H](Oc4cncnc4)C[C@H]3C2)cs1`, the INHIBITION is recorded as -50.1%.

In the case of `Cc1cccnc1CN1CC[C@H](Oc2cccc(F)c2)[C@@](C)(O)C1`, the INHIBITION was 75%.

Turning to `Cc1ccc(CN2CCC3(CC2)C(=O)Nc2ccccc23)s1`, the INHIBITION is listed as 46.9%.

Take `Cc1cc(CN2CCC(CNS(=O)(=O)c3ccc(C)s3)CC2)c(C)o1`: the INHIBITION is 87.7%.

For `Cc1nc(-c2cc(Cl)cc3c2OC(CN)C3)c[nH]1` (stereo unspecified), the INHIBITION is given as 94.4%.

Consider `NC(=O)N1C[C@H]2CN(Cc3nccs3)C[C@H]2C1`, for which the INHIBITION was -12%.

Take `NC(=O)CN1CCCN(C(=O)Cc2cccc(C(F)(F)F)c2)CC1`: the INHIBITION was -122%.

Consider `O=C1[C@H]2CN(Cc3ccoc3)C[C@@H]2CCN1Cc1cccnc1`, for which the INHIBITION is given as -121%.

On to `COc1ccc(CNC(Cc2ccsc2)c2ncccc2C)cc1OC` (stereo unspecified), for which the INHIBITION was 74.7%.

Take `c1cc(COC[C@]23COC[C@H]2CN(Cc2ccsc2)C3)ccn1`: the INHIBITION was determined as 41.6%.

As to `CC(C)C1CCCN1C(=O)c1ccc(-n2ncc(C#N)c2N)cc1` (stereo unspecified), the INHIBITION is 71.4%.

On to `Cc1n[nH]c(C)c1CNC(=O)c1cn(CCC2CCCCN2)nn1` (stereo unspecified), for which the INHIBITION was -24.9%.

Take `Cc1cccc(CNC2CC3(CCN(CCO)CC3)c3ccccc32)n1` (stereo unspecified): the INHIBITION was 78.6%.

Consider `O=C(Nc1cccnc1)[C@H]1C[C@@H]2CCN(Cc3nccs3)C[C@@H]2O1`, for which the INHIBITION is given as -177%.

As for `COc1ccc(NC(=O)CCN2CC=C(c3cnn(C)c3)CC2)cc1Cl`, the INHIBITION was 67.2%.

Consider `Cc1cnc(Nc2cccc(C3CCCN3Cc3cn(C)nc3C)n2)s1` (stereo unspecified), for which the INHIBITION is listed as 89.8%.

For `O=C(Cc1cccnc1)N1C[C@@H]2CC[C@H]1CN(Cc1ccc(F)cc1)C2`, the INHIBITION was found to be -13.8%.

Regarding `Cc1c(C)n(CC(O)CN2CCC(C)CC2)c2c(Cl)cccc12` (stereo unspecified), the INHIBITION is on record as 83%.

Turning to `Cc1cc(Oc2ccc(NC(=O)C3CC3)cc2)cc(C2CCNCC2)n1`, the INHIBITION is recorded as 87.8%.

For the compound `COc1ncccc1CN1C[C@H]2CCN(C(C)C)C[C@H]2C1`, the INHIBITION is listed as 9.06%.

For `COCCCN1CCCC12CCN(c1ncccn1)CC2`, the INHIBITION is on record as -22.9%.

Take `O=C(Nc1ccccc1)C1=NOC2(CCCNC2)C1` (stereo unspecified): the INHIBITION is on record as -22.7%.

Take `CSCC(=O)NS(=O)(=O)c1ccc(C#N)c(C(F)(F)F)c1`: the INHIBITION is recorded as -52.2%.

As for `COCCN1C(=O)C2(CCN(CC3CC3)CC2)c2ccccc21`, the INHIBITION is -18%.

On to `Cc1ccc(C2(CN3CCN(Cc4cncn4C)CC3)CC2)cc1`, for which the INHIBITION came out at 73.2%.

For the compound `COc1ccc(N2CCCC3(C2)CN(c2nncs2)CCO3)cc1` (stereo unspecified), the INHIBITION is recorded as 88%.

Turning to `CC(C)(C)n1ncc2c1NC(=O)CSC2c1ccc2c(c1)OCO2` (stereo unspecified), the INHIBITION is given as -138%.

As for `CN(C)C(=O)N1CCC2(C1)CN(c1cccnc1)C(=O)CN2C` (stereo unspecified), the INHIBITION is given as -35.4%.

On to `Cc1ccccc1CC1(CO)CCCN(c2ncncc2C(C)C)C1` (stereo unspecified), for which the INHIBITION is 85%.

Consider `Cc1nc(-c2cccc(N3CCC(N4CCCC4)CC3)c2)cs1`, for which the INHIBITION was determined as 71.6%.

`Cc1nc(O)cc(CNC(=O)CC[C@@H]2CCCN3CCCC[C@H]23)n1`: the INHIBITION worked out at -4.68%.

As to `N#Cc1ccc(NC2CCN(c3ncccn3)CC2)cc1C(F)(F)F`, the INHIBITION is 5.54%.

Regarding `CCC1CN(CC(=O)NCCN2CCCCCC2)c2ccccc2S1` (stereo unspecified), the INHIBITION was found to be 73.8%.

Take `COCCN1CCOCC2(C1)CN(C(=O)c1conc1C)CCO2` (stereo unspecified): the INHIBITION was found to be -10.5%.

`CN1CCN(Cc2cccnc2)C(=O)C12CCN(S(C)(=O)=O)CC2`: the INHIBITION is -18.9%.

On to `CCNC(=O)NC(=O)CNC1(c2noc(C)n2)CCCCC1`, for which the INHIBITION is recorded as -46.9%.

On to `COc1ccc2c(ccn2CCN)c1`, for which the INHIBITION is 26.1%.

In the case of `O=C(CN(C1=NCCCCC1)c1ccc(Cl)cc1)c1ccccc1`, the INHIBITION turned out to be 75.5%.

As to `CCc1cnc(N2CC3(CCN(Cc4ccsc4)C3)C2)nc1`, the INHIBITION is on record as -19.4%.

For the compound `C[C@@H]1CN(Cc2cccnc2)C[C@]1(C)O`, the INHIBITION is -61.6%.

With `c1ccc(-c2ncc(CN3CCC4(CCNCC4)C3)cn2)cc1`, the INHIBITION turned out to be 10.6%.

Consider `CC[C@H]1CN2CC[C@H]1C[C@@H]2CNCc1ccc(OC(F)(F)F)cc1`, for which the INHIBITION is recorded as 85.7%.

Take `CN1CCN(c2ccc(NC(=O)c3cccs3)c(C(F)(F)F)c2)CC1`: the INHIBITION turned out to be 73.6%.

In the case of `O=C1Nc2ccccc2CC12CCCN2Cc1cccnc1` (stereo unspecified), the INHIBITION is -69.2%.
